The values that follow come from PubChem BioAssay (EPA / NIEHS).

Molecules are shown by their SMILES. Active and inactive are the calls of the source. How the source made its calls: active means hit-call score of the fitted dose curve at least 0.9, where 1 is the maximum; inactive means score below 0.9.

Details in all cases: mRNA level, 48 h; actives raise or lower the signal
Read-out in assay [1]: CYP2C9 (gene 1559)
The assay can be described thus: LTEA_HepaRG_CYP2C9: Life Technologies and Expression Analysis (LTEA) Assay for CYP2C9 using HepaRG (AID 2283484). In short, it runs like this: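 Eight-point concentration-response (highest 100 uM, half-log dilutions) in HepaRG cells for 48 h; CYP2C9 expression by qRT-PCR normalized to ACTB, GAPDH, POLR2A. Bidirectional fit, DMSO baseline.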

Read-out in assay [2]: CYP2E1 (gene 1571)
The assay can be described thus: LTEA_HepaRG_CYP2E1: Life Technologies and Expression Analysis (LTEA) Assay for CYP2E1 using HepaRG (AID 2283485). In short, it runs like this:
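Readout is qRT-PCR of CYP2E1 mRNA, normalized to three housekeeping genes and fitted bidirectionally against 0.5% DMSO. HepaRG cells were dosed 48 h at eight concentrations, highest 100 uM with half-log dilutions.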

Read-out in assay [3]: CYP4A11 (gene 1579)
The assay can be described thus: LTEA_HepaRG_CYP4A11: Life Technologies and Expression Analysis (LTEA) Assay for CYP4A11 using HepaRG (AID 2283486). In short, it runs like this:
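Readout is CYP4A11 mRNA induction or suppression (qRT-PCR, ACTB/GAPDH/POLR2A normalization) in human HepaRG cells after 48 h chemical treatment, concentrations to 100 uM in 0.5% DMSO, fitted bidirectionally against vehicle.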

Read-out in assay [4]: DNA damage-inducible transcript 3 (DDIT3), DDIT3 (gene 1649)
The assay can be described thus: LTEA_HepaRG_DDIT3: Life Technologies and Expression Analysis (LTEA) Assay for DNA damage-inducible transcript 3 (DDIT3) using HepaRG (AID 2283488). In short, it runs like this:
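Cells are human HepaRG liver cells treated for 48 h with eight half-log concentrations up to 100 uM in 0.5% DMSO. Transcript levels come from qRT-PCR normalized to three housekeeping genes, with activity fitted in both directions relative to vehicle.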

Read-out in assay [5]: Pro-epidermal growth factor (Homo sapiens) (UniProt P01133)
Nature of the assay: LTEA_HepaRG_EGF: Life Technologies and Expression Analysis (LTEA) Assay for Epidermal growth factor (EGF) using HepaRG (AID 2283489). The method in brief:
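EGF expression changes in human HepaRG cells are scored by bidirectional fitting relative to 0.5% DMSO controls. Chemicals are tested at eight half-log concentrations up to 100 uM for 48 h in serum-free induction medium.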

Read-out in assay [6]: Early growth response protein 1 (EGR1) transcription factor, EGR1 (gene 1958)
Nature of the assay: LTEA_HepaRG_EGR1: Life Technologies and Expression Analysis (LTEA) Assay for Early growth response protein 1 (EGR1) transcription factor using HepaRG (AID 2283490). In short, it runs like this:
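EGR1 expression change in human HepaRG after 48 h chemical exposure, assessed by housekeeping-normalized qRT-PCR; concentration-response up to 100 uM, fitted in both directions against DMSO controls.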

Read-out in assay [7]: Ezrin (EZR), EZR (gene 7430)
The assay can be described thus: LTEA_HepaRG_EZR: Life Technologies and Expression Analysis (LTEA) Assay for Ezrin (EZR) using HepaRG (AID 2283491). In short, it runs like this:
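Differentiated human HepaRG cells, 48 h after plating, were exposed in serum-free induction medium for 48 hours to eight half-log concentrations up to 100 uM in 0.5% DMSO. EZR mRNA was measured by TaqMan qRT-PCR, normalized to ACTB, GAPDH and POLR2A, and fitted bidirectionally against DMSO.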

Read-out in assay [8]: CYP3A5 (gene 1577)
The assay can be described thus: LTEA_HepaRG_CYP3A5: Life Technologies and Expression Analysis (LTEA) Assay for CYP3A5 using HepaRG (AID 2283493). The method in brief:
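Human HepaRG hepatic cells receive 48 h chemical treatment at eight concentrations (half-log steps from 100 uM) in 0.5% DMSO. Expression of CYP3A5 is quantified by Fluidigm qRT-PCR and normalized to three reference genes.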

Read-out in assay [9]: Cytochrome P450 3A4 (Homo sapiens) (UniProt P08684)
Nature of the assay: LTEA_HepaRG_CYP3A4: Life Technologies and Expression Analysis (LTEA) Assay for CYP3A4 using HepaRG (AID 2283487). The method in brief:
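Differentiated HepaRG cells in serum-free induction medium exposed in duplicate for 48 h to 8 half-log concentrations up to 100 uM in 0.5% DMSO. CYP3A4 mRNA measured by qRT-PCR normalized to ACTB, GAPDH and POLR2A; bidirectional fit versus DMSO.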

Read-out in assay [10]: Cytochrome P450 3A7 (Homo sapiens) (UniProt P24462)
The assay can be described thus: LTEA_HepaRG_CYP3A7: Life Technologies and Expression Analysis (LTEA) Assay for CYP3A7 using HepaRG (AID 2283492). The method in brief: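 Cells were thawed, plated, cultured 48 h, then treated for a further 48 h with chemicals (eight-point half-log series from 100 uM, 0.5% DMSO). RNA was isolated and CYP3A7 expression quantified by qRT-PCR normalised to ACTB, GAPDH and POLR2A.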

Sequence of Cytochrome P450 3A4 (Homo sapiens) (P08684 whole entry, looked up): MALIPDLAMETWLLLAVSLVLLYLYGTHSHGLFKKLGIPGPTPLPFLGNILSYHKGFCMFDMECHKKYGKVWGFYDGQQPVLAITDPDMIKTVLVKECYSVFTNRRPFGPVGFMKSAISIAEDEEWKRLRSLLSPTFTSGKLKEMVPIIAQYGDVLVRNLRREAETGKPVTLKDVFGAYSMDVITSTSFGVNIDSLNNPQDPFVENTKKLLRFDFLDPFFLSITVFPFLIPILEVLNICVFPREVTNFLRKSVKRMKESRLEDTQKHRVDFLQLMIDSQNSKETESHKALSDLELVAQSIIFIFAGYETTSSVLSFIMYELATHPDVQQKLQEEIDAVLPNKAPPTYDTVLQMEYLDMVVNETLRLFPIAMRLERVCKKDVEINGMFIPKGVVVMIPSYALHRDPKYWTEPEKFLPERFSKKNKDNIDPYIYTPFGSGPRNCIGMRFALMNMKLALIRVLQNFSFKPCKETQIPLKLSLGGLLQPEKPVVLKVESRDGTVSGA
Sequence of Cytochrome P450 3A7 (Homo sapiens) (P24462 whole entry, looked up): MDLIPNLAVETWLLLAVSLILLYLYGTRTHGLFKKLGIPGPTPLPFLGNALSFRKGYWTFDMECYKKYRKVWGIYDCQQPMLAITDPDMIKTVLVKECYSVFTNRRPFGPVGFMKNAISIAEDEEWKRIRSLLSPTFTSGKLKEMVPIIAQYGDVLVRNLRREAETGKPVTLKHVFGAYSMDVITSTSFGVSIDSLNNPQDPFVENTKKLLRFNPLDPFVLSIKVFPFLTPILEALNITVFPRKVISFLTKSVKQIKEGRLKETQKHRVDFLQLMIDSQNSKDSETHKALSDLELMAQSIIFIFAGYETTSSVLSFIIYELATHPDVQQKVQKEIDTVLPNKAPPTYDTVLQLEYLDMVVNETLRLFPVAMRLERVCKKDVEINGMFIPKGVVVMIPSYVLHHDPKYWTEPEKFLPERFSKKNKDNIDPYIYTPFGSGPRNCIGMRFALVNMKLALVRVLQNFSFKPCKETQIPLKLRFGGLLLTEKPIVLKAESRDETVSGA

As to `CCN(CC)C(=O)c1cccc(C)c1`, the AC50 in assay [1] is 3.56 µM (active); in [2] it was 13.4 µM (active). Further, the molecule was called inactive in assay [3], in [4], in assay [5], in [6], in assay [7] and in assay [8].

In the case of `COC(=O)c1ccccc1C(=O)O`, the molecule was classed as inactive in assay [1], in assay [2], in assay [3], in [9], in [4] and in assay [5]. The outcome in [6], in [7], in assay [10] and in [8] was inactive.

For the molecule `O=C(c1ccccc1)C1CCCCC1`, the outcome in assay [2], in [3], in assay [9], in assay [4], in assay [5] and in assay [6] was inactive. The outcome in assay [7], in assay [10] and in [8] was inactive.

As to `CCNc1nc(N)nc(Cl)n1`, the call in [1], in assay [3], in [4], in assay [5], in assay [6] and in assay [7] was inactive. For the same molecule, the outcome in assay [8] was inactive. For the same molecule, the values for the AC50 in [2], in [9] and in assay [10] were 50 µM (active), 3.18 µM (active) and 9.92 µM (active), respectively.

`CCCCC(CC)CN1C(=O)C2C3C=CC(C3)C2C1=O` (stereo not given): the AC50 in assay [1] is 82.6 µM (active); in assay [2] it was 43 µM (active); in assay [3], 36.1 µM (active); in [9] it was 91 µM (active); in [4] it was 72.7 µM (active); in assay [10], 85.7 µM (active). The molecule was called inactive in assay [5], in assay [6], in assay [7] and in assay [8].

Consider `OB(O)O`, for which the molecule was classed as inactive in [2], in assay [3], in assay [9], in assay [4], in assay [5] and in assay [6]. Moreover, the call in assay [7], in assay [10] and in assay [8] was inactive.

`Oc1ccc(C(c2ccc(O)cc2)C(Cl)(Cl)Cl)cc1`: the AC50 in [2] was 93.8 µM (active); in [3], 93.2 µM (active); in assay [9], 78.7 µM (active); in [4] it was 80.3 µM (active); in assay [6] it was 77.7 µM (active); in assay [7] it was 80.9 µM (active). Besides, the AC50 in [10] was 79.8 µM (active); in assay [8], 70.7 µM (active). For the same molecule, the molecule was called inactive in [5].

As to `CN(C)C(=O)Nc1ccc(Cl)c(Cl)c1`, the call in [1], in assay [3], in [9], in assay [4], in assay [5] and in [6] was inactive. Besides, the molecule was called inactive in assay [7], in assay [10] and in [8]. Also, the AC50 in assay [2] is 63 µM (active).

`N#CSCSc1nc2ccccc2s1`: the AC50 in [2] was 81.2 µM (active); in assay [3], 94.4 µM (active); in [10], 64.3 µM (active). Also, the outcome in assay [9], in [4], in [5], in assay [6], in assay [7] and in [8] was inactive.

Regarding `CSC(=O)c1cccc2nnsc12`, the molecule was called inactive in assay [2], in [3], in assay [9], in assay [4], in assay [5] and in assay [6]. Also, the molecule was classed as inactive in [7], in [10] and in assay [8].

As for `CC(C)(C)[C@@H](O)[C@@H](Cc1ccc(Cl)cc1)n1cncn1`, the AC50 is 50 µM (active) in assay [2], 50 µM (active) in assay [3], 7.74 µM (active) in [9] and 5.85 µM (active) in [10]. For the same molecule, the call in assay [4], in assay [5], in assay [6], in assay [7] and in assay [8] was inactive.

Regarding `CCOC(=O)C(C)Oc1ccc(Oc2cnc3cc(Cl)ccc3n2)cc1` (stereo not given), the AC50 in assay [2] was 20 µM (active); in assay [3], 43 µM (active); in assay [10], 0.571 µM (active); in [8] it was 0.628 µM (active). For the same molecule, the molecule was called inactive in [9], in assay [4], in [5], in [6] and in assay [7].

`CCN(Cc1c(F)cccc1Cl)c1c([N+](=O)[O-])cc(C(F)(F)F)cc1[N+](=O)[O-]`: the AC50 was 40.9 µM (active) in [2], 36.3 µM (active) in assay [3], 8.01 µM (active) in [9] and 14 µM (active) in assay [5]. In addition, the molecule was classed as inactive in assay [4], in assay [6], in [7], in assay [10] and in assay [8].

By AC50 is commonly meant the midpoint of the concentration-response curve, whichever way the signal moves.
